An excerpt weighted towards active compounds, which were near 3.5% of everything screened.
MITF primary = inhibitors of human MITF. AlphaScreen MITF homodimerization, bead proximity signal. O75030. inhibition, % at 2.6 µM. 0.91% of 650,000 active; in the data active means inhibition above about 50%
FBW7 activator = activators of human E3 ligase FBW7; Q969H0; AlphaScreen FBW7–phospho-cyclin E peptide binding, activator screen; normalized activity (activation), % at 26.1 µM; 0.13% of 650,000 active; AID 1259310; in the data active means normalized activity above about 1.9%;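 further: purified mutant Fbw7 with reduced substrate affinity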
GPR151 activ = human GPR151 activation | Q8TDV0 | PathHunter beta-arrestin GPR151 cells, luminescence | activation, % at 11.2 µM | 1% of 650,000 active | AID 1508602; in the data active means activation above about 4.9%
Target sequence (Q8TDV0 whole entry, looked up): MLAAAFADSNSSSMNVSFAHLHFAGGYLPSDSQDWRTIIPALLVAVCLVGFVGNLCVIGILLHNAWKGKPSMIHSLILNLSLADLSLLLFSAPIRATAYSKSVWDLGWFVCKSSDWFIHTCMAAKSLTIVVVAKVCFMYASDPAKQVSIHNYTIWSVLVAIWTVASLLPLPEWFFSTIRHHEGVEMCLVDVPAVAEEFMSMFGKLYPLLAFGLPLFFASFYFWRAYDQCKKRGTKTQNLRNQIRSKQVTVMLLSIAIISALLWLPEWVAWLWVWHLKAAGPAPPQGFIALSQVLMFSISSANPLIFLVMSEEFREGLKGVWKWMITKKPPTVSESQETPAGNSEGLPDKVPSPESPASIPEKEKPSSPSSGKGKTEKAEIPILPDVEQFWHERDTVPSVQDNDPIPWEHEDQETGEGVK
TEAD-YAP block = TEAD-YAP interaction inhibition | HEK-TIYL cells, TEAD-Gal4/YAP UAS-luciferase luminescence | inhibition, % at 9.12 µM | 1.4% of 640,000 active | AID 1259422; in the data active means inhibition above about 32%
Each line names hits and unclear results; the compound was inactive in the other large screens.

COc1ccc(CNc2ccc(C(=O)Nc3cccc(C)c3)cc2[N+](=O)[O-])cc1	none
Cc1ccc(C2C(=O)N(C3CCCC(C)C3C)CC(=O)N2Cc2cccs2)cc1 (stereo not given)	none
Cc1nc2ccccn2c1C(=O)NC1CCCc2ccccc21 (stereo not given)	TEAD-YAP block 39.6
CN1CCN(c2ccc(-c3cccc(C(=O)NCc4nc5ccccc5[nH]4)c3)cc2)CC1	TEAD-YAP block 68
O=C(Cc1cccs1)N/N=C\c1ccc(O)cc1	none
CN1Cc2cccc(Nc3cc(Nc4cccc5c4C(=O)N(C)C5)c(C(F)(F)F)cn3)c2C1=O	none
c1cnc2ccc(Nc3nccc(Nc4ccc(N5CCOCC5)cc4)n3)cc2c1	TEAD-YAP block 82
Cc1cccc(Oc2ccc(NC(=O)C3CC(=O)N(Cc4ccccc4)C3)cc2)c1 (stereo not given)	none
CCN(CC)c1ccc(/C=N/NC(=O)c2nonc2N)cc1	TEAD-YAP block 45.6
CCN(CC)S(=O)(=O)c1cc(C(=O)Nc2ccc(Br)cc2)ccc1Br	none
COc1ccc(/C=C/C(=O)Nc2ccccn2)cc1	TEAD-YAP block 47
CS(=O)(=O)c1ccccc1C(=O)Nc1nc(-c2ccc(C#N)cc2)cs1	TEAD-YAP block 34.0
Cc1nc2ccccc2n1CC(O)COc1cccc(N)c1 (stereo not given)	none
CCOc1ccc(N/C=C/C(=O)c2ccco2)c([N+](=O)[O-])c1	none
Oc1ccccc1/C=N\Nc1ncc(F)c(N2CCOCC2)n1	MITF primary 88
Cc1cc(/C=c2\sc3nc4ccccc4n3c2=O)c(C)n1-c1ccc(F)cc1	TEAD-YAP block 31.9
COc1ccccc1/C=N/NC(=O)NC12CC3CC(CC(C3)C1)C2	none
CC(=O)N1CCN(c2ccccc2NC(=O)COc2cc(C)c(Cl)c(C)c2)CC1	none
Cc1ccc(S(C)(=O)=O)cc1C(=O)NCc1ccccn1	none
COC(=O)c1cc2sccc2n1CC(=O)c1ccccc1	none
Cc1cc(/C=C2/C(=O)NC(=S)N(Cc3ccco3)C2=O)c(C)n1C	MITF primary 77
CC(C)(C)c1ccc(C(=O)Nc2cccc(F)c2)cc1	TEAD-YAP block 42
CC(=O)Oc1cccc2ccc(/C=C/c3cc4c(cc3Cl)OCO4)nc12	none
Cc1nc(N)sc1N=Nc1cc(C(=O)O)cc(C(=O)O)c1	MITF primary 51.6
CC(=O)n1c2c(c3ccccc31)OC(N)=C(C#N)C2c1cc(Br)ccc1F (stereo not given)	TEAD-YAP block 61
COc1cccc(CN(C)C(=O)c2cnc3cc(-c4cn[nH]c4)ccn23)c1	TEAD-YAP block 46
Cc1cc(C)nc(N/N=C/c2ccc(Br)cc2)n1	none
CCN(CC)CCNC1CCN(c2ccc(NC(=O)c3cccc(Cl)c3)cc2)CC1	none
O=C(NCCN1CCNCC1)c1cc(C2COc3ccccc3O2)nc2ccc(-c3cn[nH]c3)cc12 (stereo not given)	none
Cc1ccc(-n2nnnc2SCC(=O)Nc2ccc(Br)cc2)cc1C	none
N/C(=N\c1nc(C(F)(F)F)cc(=O)[nH]1)Nc1ccc(I)cc1	TEAD-YAP block 45
CCOc1ccccc1OCCCCN1CCOCC1	none
CC(C)CNS(=O)(=O)c1ccc(CCC(=O)N2CCN(c3ccc(F)cc3)CC2)cc1	TEAD-YAP block 40
Cc1ccc(N2C(=O)C(Cl)=C(Nc3cc(Cl)ccc3O)C2=O)cc1	TEAD-YAP block 41
COc1ccc(NC(=O)c2cnc(N3CCN(c4ccccn4)CC3)c3ccccc23)cc1Cl	none
c1ccc(CC2CCN(c3ncnc4sccc34)CC2)cc1	TEAD-YAP block 33.6
Cc1ccc(C(=O)/C=C/c2ccc(Br)cc2)o1	none
CCOC(=O)c1ccc(NC(=O)c2ccnn2C)cc1	none
O=C(CCl)Nc1ccc2c(c1)OCCCO2	none
CC(C)N(CCNc1nc(NC2CCC(O)CC2)nc2c1ncn2-c1ccsc1)C(C)C (stereo not given)	TEAD-YAP block 74.4
C#CCn1c(COC)nc2ccccc21	none
CN(C1CC1)S(=O)(=O)c1ccc(C(=O)Nc2ncnc3c2CCC3)cc1	none
Cc1cc2c(=O)n(CC(=O)NCc3ccc(F)cc3)cnc2s1	none
CCOC(=O)c1[nH]c(C)c(C(=O)Nc2ccccc2OC)c1C	TEAD-YAP block 59
CSc1ccc(S(=O)(=O)N2CCN(c3ccc(F)cc3)CC2)cc1	none
COc1ccccc1NC(=O)C1=C(C)NC(SCC(=O)Nc2ccccc2)=C(C#N)C1c1ccco1 (stereo not given)	none
CN1CCCC(Oc2ccnc(C(=O)Nc3ccc4[nH]ncc4c3)c2)C1 (stereo not given)	TEAD-YAP block 45
COc1ccc(Nc2nc(N)nc(CN3CCN(c4ccccn4)CC3)n2)cc1	none

Assay outcomes deposited in PubChem by The Scripps Research Institute Molecular Screening Center.
